According to PubChem BioAssay AID1159580 (chemical genetic matrix, 2015):
“And” between values parts separate entries of the source, which are not always exact repeats. Equal entries are not always repeated. The campaign covered roughly 5,500 compounds. About 2,000 (36%) were called active. About 18% were inconclusive and are not listed. No stated cut-off is given here; in the data, active means normalized growth mostly below about 0.91 (no sharp cut-off); inconclusive means no clear call, values can overlap the other calls; inactive means mostly above about 0.92. The list shows a part of the results.

Assay: chemical genetic growth profiling, strain panel (AID 1159580);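 further: tested at 20 µM; growth read once vehicle control cultures reached saturation at 30 °C; 1 = growth at the plate median or of vehicle wells; lower values mean less growth of the strain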
Conditions: S. cerevisiae deletion strains, growth OD

Measured: normalized growth

CC1(C)CC2C1CCC1(C)OC2(C)CCC1O (stereo not given)
inactive: locus YAL021C, strain ccr4, active compounds read low 1.02 | locus YAL026C, strain drs2, active compounds read low 1.05 | locus YAL030W, strain snc1, active compounds read low 1.03 | locus YBL061C, strain skt5, active compounds read low 1.03 | locus YBR009C, strain hhf1, active compounds read low 1.03 | locus YBR021W, strain FUR4, active compounds read low 1.03 | locus YBR023C, strain chs3, active compounds read low 1.03 | locus YBR171W, strain sec66, active compounds read low 1.03 | locus YBR229C, strain ROT2, active compounds read low 1.02 | locus YBR231C, strain swc5, active compounds read low 1.02 | locus YBR279W, strain paf1, active compounds read low 1.02 | locus YCL011C, strain gbp2, active compounds read low 1.02 | locus YCL016C, strain dcc1, active compounds read low 1.01 | locus YCL029C, strain bik1, active compounds read low 1.01 | locus YCL061C, strain MRC1, active compounds read low 1.03 | locus YCL069W, strain vba3, active compounds read low 1.03 | locus YCR088W, strain abp1, active compounds read low 1.02 | locus YDL005C, strain med2, active compounds read low 1.03 | locus YDL035C, strain GPR1, active compounds read low 0.989 | locus YDL040C, strain nat1, active compounds read low 1.01 | locus YDL074C, strain BRE1, active compounds read low 1.02 | locus YDL101C, strain DUN1, active compounds read low 1.03 | locus YDL185W, strain tfp1, active compounds read low 1.01 | locus YDL192W, strain arf1, active compounds read low 1 | locus YDR001C, strain nth1, active compounds read low 1.02 | locus YDR069C, strain doa4, active compounds read low 1.02 | locus YDR101C, strain arx1, active compounds read low 0.993 | locus YDR137W, strain rgp1, active compounds read low 1.03 | locus YDR159W, strain sac3, active compounds read low 1.03 | locus YDR162C, strain NBP2, active compounds read low 1.02 | locus YDR195W, strain ref2 1.02 | locus YDR297W, strain sur2, active compounds read low 1.04 | locus YDR318W, strain mcm21, active compounds read low 0.994 | locus YDR334W, strain swr1, active compounds read low 1.03 | locus YDR335W, strain msn5, active compounds read low 1.02 | locus YDR388W, active compounds read low 1.01 | locus YDR392W, strain spt3, active compounds read low 0.958 | locus YDR502C, strain sam2, active compounds read low 1.03 | locus YEL003W, strain gim4, active compounds read low 1.02 | locus YEL037C, strain rad23, active compounds read low 1.02 | locus YEL061C, strain CIN8 (second series), active compounds read low 1.02 | locus YER015W, strain faa2, active compounds read low 1.04 | locus YER016W, strain bim1, active compounds read low 1.02 | locus YER110C, active compounds read low 1.01 | locus YER111C, strain swi4, active compounds read low 1.02 | locus YER155C, strain BEM2 (second series), active compounds read low 1.04 | locus YER155C, strain BEM2, active compounds read low 0.996 | locus YER167W, strain BCK2, active compounds read low 1 | locus YFR010W, strain ubp6, active compounds read low 1.04 | locus YGL078C, strain dbp3, active compounds read low 1.03 | locus YGL086W, strain mad1, active compounds read low 1.02 | locus YGL167C, strain pmr1, active compounds read low 1.03 | locus YGL173C, strain kem1, active compounds read low 1.04 | locus YGL227W, strain vid30, active compounds read low 1.01 | locus YGL240W, strain doc1, active compounds read low 1.03 | locus YGL248W, strain PDE1, active compounds read low 1.07 | locus YGL253W, strain hxk2, active compounds read low 1.04 | locus YGR135W, strain pre9, active compounds read low 1.08 | locus YGR229C, strain SMI1, active compounds read low 0.978 | locus YGR252W, strain gcn5, active compounds read low 1.11 | locus YHR013C, strain ard1, active compounds read low 1.06 | locus YHR027C, strain rpn1, active compounds read low 1.05 | locus YHR030C, strain SLT2, active compounds read low 0.992 and 1.02 | locus YHR079C, strain IRE1 (second series), active compounds read low 1.01 | locus YHR079C, strain IRE1, active compounds read low 1.02 | locus YHR094C, strain hxt1, active compounds read low 1.02 | locus YHR129C, strain ARP1, active compounds read low 1.01 | locus YHR142W, strain chs7, active compounds read low 1.02 | locus YHR200W, strain rpn10, active compounds read low 1.03 | locus YIL066C, strain RNR3, active compounds read low 1.01 | locus YIL073C, strain SPO22, active compounds read low 1.02 | locus YIL125W, strain kgd1, active compounds read low 0.999 | locus YIR030C, strain dcg1, active compounds read low 1 | locus YJL092W, strain hpr5, active compounds read low 1.03 | locus YJL095W, strain BCK1 (second series), active compounds read low 1.03 | locus YJL095W, strain BCK1, active compounds read low 1.09 and 1.03 | locus YJL115W, strain asf1, active compounds read low 1.03 | locus YJL129C, strain trk1, active compounds read low 1.05 | locus YJL134W, strain LCB3, active compounds read low 1 | locus YJL154C, strain vps35, active compounds read low 1.03 | locus YJL164C, strain tpk1, active compounds read low 1.01 | locus YJL166W, strain qcr8, active compounds read low 1.03 | locus YJL168C, strain set2, active compounds read low 1.01 | locus YJL187C, strain SWE1 (second series), active compounds read low 1.05 | locus YJR043C, strain POL32, active compounds read low 0.976 | locus YJR066W, strain TOR1, active compounds read low 0.959 | locus YJR075W, strain HOC1, active compounds read low 1.01 | locus YKL009W, strain mrt4, active compounds read low 0.984 | locus YKL068W, active compounds read low 1 | locus YKL085W, strain MDH1 (second series), active compounds read low 0.978 | locus YKL085W, strain MDH1, active compounds read low 0.978 | locus YKL160W, strain elf1, active compounds read low 1 | locus YKL190W, strain CNB1, active compounds read low 1 | locus YKR001C, strain vps1, active compounds read low 1.03 | locus YKR026C, strain gcn3, active compounds read low 1.03 | locus YKR091W, strain srl3, active compounds read low 1.01 | locus YLL001W, strain dnm1, active compounds read low 0.991 | locus YLL026W, active compounds read low 1.02 | locus YLL041C, strain sdh2, active compounds read low 1.02 | locus YLR027C, strain aat2, active compounds read low 1.02 | locus YLR039C, strain RIC1, active compounds read low 1.05 | locus YLR058C, strain SHM2, active compounds read low 1.03 | locus YLR102C, strain apc9, active compounds read low 1 | locus YLR113W, strain HOG1, active compounds read low 1.03 | locus YLR221C, strain rsa3, active compounds read low 1.04 | locus YLR258W, strain gsy2, active compounds read low 1.01 | locus YLR262C, strain YPT6 (second series), active compounds read low 1.03 | locus YLR268W, strain sec22, active compounds read low 0.981 | locus YLR320W, strain mms22, active compounds read low 1.04 | locus YLR330W, strain CHS5, active compounds read low 1 | locus YLR342W, strain FKS1 (second series), active compounds read low 0.993 | locus YLR342W, strain FKS1, active compounds read low 1.03 | locus YLR357W, strain rsc2, active compounds read low 1.04 | locus YLR370C, strain arc18, active compounds read low 1.02 | locus YLR371W, strain rom2, active compounds read low 1.02 | locus YLR384C, strain iki3, active compounds read low 1.02 | locus YLR418C, strain cdc73, active compounds read low 1.08 | locus YML016C, strain PPZ1, active compounds read low 1.01 | locus YML032C, strain rad52, active compounds read low 1.02 | locus YML120C, strain ndi1, active compounds read low 1.01 | locus YML124C, strain tub3, active compounds read low 1.01 | locus YMR058W, strain fet3, active compounds read low 1.04 | locus YMR078C, strain ctf18, active compounds read low 1.02 | locus YMR125W, strain sto1, active compounds read low 1.05 | locus YMR129W, active compounds read low 1.01 | locus YMR205C, strain PFK2, active compounds read low 1.04 | locus YMR223W, strain ubp8, active compounds read low 1.01 | locus YMR231W, strain pep5, active compounds read low 1.02 | locus YMR263W, strain SAP30, active compounds read low 1.02 | locus YMR307W, strain GAS1, active compounds read low 1.03 | locus YNL067W, strain RPL9B, active compounds read low 1.04 | locus YNL071W, strain lat1, active compounds read low 1.02 | locus YNL183C, strain NPR1, active compounds read low 0.969 | locus YNL209W, strain ssb2, active compounds read low 1.02 | locus YNL233W, strain BNI4, active compounds read low 1.07 | locus YNL248C, strain rpa49, active compounds read low 1.03 | locus YNL250W, strain rad50, active compounds read low 1.04 | locus YNL271C, strain bni1, active compounds read low 1.01 | locus YNL298W, strain CLA4, active compounds read low 1.01 | locus YNL307C, strain MCK1, active compounds read low 1.02 | locus YNL322C, strain KRE1 (second series), active compounds read low 1.02 | locus YNR049C, strain mso1, active compounds read low 1.06 | locus YNR052C, strain pop2, active compounds read low 1.03 | locus YOL012C, strain htz1 1.1 | locus YOL147C, strain pex11, active compounds read low 1.02 | locus YOR001W, strain rrp6, active compounds read low 1.03 | locus YOR061W, strain CKA2, active compounds read low 0.999 | locus YOR069W, strain VPS5, active compounds read low 1 | locus YOR070C, strain gyp1, active compounds read low 1.02 | locus YOR080W, strain dia2, active compounds read low 1.05 | locus YOR083W, strain WHI5, active compounds read low 1 | locus YOR106W, strain vam3, active compounds read low 1 | locus YOR136W, strain idh2, active compounds read low 1.02 | locus YOR144C, strain elg1, active compounds read low 1 | locus YOR184W, strain ser1, active compounds read low 0.981 | locus YOR231W, strain MKK1, active compounds read low 1.02 | locus YOR265W, strain rbl2, active compounds read low 1.03 | locus YOR270C, strain vph1, active compounds read low 1.07 | locus YOR290C, strain snf2, active compounds read low 1.01 | locus YOR316C, strain cot1, active compounds read low 1.02 | locus YPL051W, strain arl3, active compounds read low 1 | locus YPL078C, strain atp4, active compounds read low 1.01 | locus YPL106C, strain sse1, active compounds read low 1.04 | locus YPL240C, strain hsp82, active compounds read low 1.02 | locus YPL256C, strain CLN2, active compounds read low 1.03 | locus YPR119W, strain clb2, active compounds read low 1 | locus YPR141C, strain kar3, active compounds read low 0.987 | locus YPR163C, strain tif3, active compounds read low 1.02 | locus YPR167C, strain met16, active compounds read low 1.01 | strain wtn01, active compounds read low 1
